High-throughput results as filed in PubChem BioAssay.
An excerpt weighted towards active compounds, which were near 11% of everything screened.
ALDH1A1 block – inhibitors of human aldehyde dehydrogenase 1A1; Purified ALDH1A1, NADH fluorescence, propionaldehyde substrate; Potency, µM (top dose mostly 75.3 µM), without a hit: top-dose activity, negative = inhibition, hits mostly inhibitors; 7.3% of 220,000 active;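 note: potency is the fitted concentration of half-maximal effect; plate controls were no enzyme wells and a reference inhibitor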
PNC assembly inh – perinucleolar compartment assembly inhibition; PC3M PTB-GFP, PNC prevalence imaging, 16 h; hits give low values; activity change (PNC), negative = inhibition, % at 10 µM; 3.1% of 140,000 active; AID 2417;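 active = readout at or below -70, meaning at least 70% loss of cells showing the perinucleolar compartment, a nuclear body marking cancer cells; inconclusive = readout between -30 and a set limit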;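 note: plate controls were DMSO wells for no effect and camptothecin positive control wells for full effect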
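Read-out is percentage of cells bearing a perinucleolar compartment, from automated 20x imaging of fixed, Hoechst-stained PC3M PTB-GFP cells. Cells were seeded 4 h, then exposed 16 h to compound (23 nl of library stock) in duplicate plates.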
HPGD block – HPGD (human) dehydrogenase inhibition; P15428; purified HPGD, NADH fluorescence kinetic, PGE2 substrate; 4.3% of 150,000 active; AID 894; Potency, µM, for the others: top-dose activity change, negative = inhibition, hits mostly inhibitors; note: potency is the fitted concentration of half-maximal effect
Target sequence (P15428 whole entry, looked up): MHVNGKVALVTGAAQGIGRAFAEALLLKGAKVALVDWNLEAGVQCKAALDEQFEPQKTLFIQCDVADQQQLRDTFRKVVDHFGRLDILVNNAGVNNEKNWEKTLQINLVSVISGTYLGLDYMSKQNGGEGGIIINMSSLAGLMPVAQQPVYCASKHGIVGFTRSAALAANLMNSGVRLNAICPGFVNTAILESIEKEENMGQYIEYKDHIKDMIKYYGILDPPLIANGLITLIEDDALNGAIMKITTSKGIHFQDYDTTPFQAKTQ
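NADH formation kinetics: reaction with 30 uM PGE2 and 1 mM NAD+ (final), 20 nM enzyme, Tris-HCl pH 8 with Tween 20, after 15 min compound preincubation at room temperature. Fluorescence change, last versus first of five reads.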
The depositor's hits bear a star; u = inconclusive; x = no result shown; [ ] = remark or other dose. Unless noted, calls come from the whole dose curve; as a rule, active = well fitted inhibition curve with a large enough effect (not every such curve was filed as active); inconclusive = small, poorly fitted or top-dose-only effect, or another doubt; inactive = no such curve, though single readings can be large or run the other way. Unless noted, % is set by controls: 0 for no effect and ±100 for the full control effect.

SMILES	ALDH1A1 block	PNC assembly inh	HPGD block
CCOC(=O)/C(=N\Nc1ccccc1Cl)N1CCN(c2ccccc2OC)CC1	14.7%	x	x
O=C1c2ccccc2S(=O)(=O)N1CC(O)COc1ccc(Br)cc1 (stereo unspecified)	u	-105.5*	u
CCOC(=O)c1c(-c2ccc(C)o2)csc1NC(=O)CN1CCC(C(N)=O)CC1	25.1µM*	x	x
COc1ccccc1-c1ccc2ncnc(NC3CC3)c2c1	-3.7%	x	x
COc1ccc(Oc2ncc3nc(C)c(=O)n(C4CC4)c3n2)cc1	1.0%	x	-9.7%
COc1ccc(-c2nnn(CC(=O)N(CCCN3CCOCC3)C(C(=O)NC3CCCC3)c3ccco3)n2)cc1 (stereo unspecified)	6.8%	x	x
Cc1ccc2[nH]c(=O)c(CN(Cc3cccs3)S(=O)(=O)c3ccc4c(c3)OCCO4)cc2c1	25.1µM*	u	-27.9%
Cc1ccc(NC2CC(=O)N(c3ccc(C)cc3)C2=O)cc1 (stereo unspecified)	3.8%	47.7	-8.4%
COc1ccc(NC(=O)N2CCCC3(CCN(C(=O)c4cc(C(F)(F)F)cc(C(F)(F)F)c4)CC3)C2)cc1	2.3%	x	-7.1%
Cc1ccc(C2C3=C(CCCC3=O)Nc3c2c(C)nn3-c2ccccn2)o1 (stereo unspecified)	1.0%	x	x
CCC(CC)C(=O)Nc1ccc([N+](=O)[O-])cn1	-1.6%	x	x
COc1ccc(O)c(C(=O)c2cnn(C(=O)c3cc(C)oc3C)c2)c1	3.55µM*	13.3	-15.2%
CO[C@H]1C[C@@H]2C[C@H](O)C[C@@H](CC(=O)O[C@@H](/C=C\CC(C)C)C[C@@H]3CC[C@H](C)[C@@H](C1)O3)O2	7.9%[13.5 µM]	x	x
CCOC(=O)CSc1nc2ccc(N)cc2s1	20µM*	49.2	u
COc1ccc(C(=O)c2ccc(CC(=O)O)s2)cc1	-10.7%	x	x
Cc1ccc(C2(c3noc(CN(C)Cc4cnn(C)c4)n3)CCCC2)cc1	1.7%	x	x
C=C1CC[C@@H]2O[C@@]2(C)CC[C@H]2[C@H]1CC2(C)C	-9.7%	x	-3.0%
COc1ccc(C(=O)N2CCCC2)cc1S(=O)(=O)N1CCC(C)CC1	-10.9%	-19.0	-6.0%
O=S(=O)(Nc1cc(Sc2cccc3cccnc23)c(O)c2ccccc12)c1ccc(F)cc1	28.2µM*	-118.2*	1.26µM*
CC(O)(P(=O)(O)O)P(=O)(O)O	3.1%	x	-10.6%
COc1ccc(N2CC(C(=O)NCCc3ccc(OC)c(OC)c3)CC2=O)cc1 (stereo unspecified)	5.1%	23.8	-11.4%
COc1ccc(C2NC(C(=O)O)Cc3c2[nH]c2ccccc32)cc1OC (stereo unspecified)	u	-97.7*	-23.3%
C=CCn1c(SCC(=O)C(C)(C)C)nnc1-c1cccs1	12.6µM*	5.1	14.1µM*
CCN(C(=O)CCC(=O)N(CC)c1ccccc1)c1ccccc1	4.1%	20.4	-12.6%
O=C(CN1CCN(Cc2ccc(F)cc2)C1=O)NC1CCCC1	-10.9%	x	x
SMILES	ALDH1A1 block	PNC assembly inh	HPGD block
CCCCNC(=O)COc1ccccc1C(=O)c1cc(C#N)c(=O)n(CCOC)c1	3.2%	-9.6	-12.7%
O=C(C1CCC(CNS(=O)(=O)c2cccc3cccnc23)CC1)N1CCc2ccccc21 (stereo unspecified)	1.26µM*	-20.0	u
CN(C)C(=O)N1CCCC(C(=O)NCc2ccccc2)C1 (stereo unspecified)	7.1%	-90.9*	-6.2%
Cc1ccccc1N1C(=O)CC(Sc2nnc(-c3ccccc3)o2)C1=O (stereo unspecified)	7.94µM*	-23.6	-28.8%
CCOC(=O)C1=C(Cc2ccc(C)cc2)C(=O)c2ccccc2C1=O	u	24.1	12.6µM*
Cc1occc(=O)c1OC(=O)Nc1ccc(Cl)c(Cl)c1	8.2%	-113.4*	-5.6%
O=C/C(=C\Nc1ccc(C(=O)N2CCOCC2)cc1)c1nc2ccccc2o1	-11.2%	x	x
CCOC(=O)C1C(=O)OC(C)(C)C1C(C)C(=O)c1ccccc1 (stereo unspecified)	8.4%	-24.3	-0.1%
COC(=O)c1ccc2c(=O)[nH]c(CN3c4ccccc4CC3C)nc2c1 (stereo unspecified)	11.2µM*	-3.9	-12.8%
CCOC(CCn1c(SCC(=O)Nc2cc(C)on2)nc2ccccc2c1=O)OCC	-1.6%	x	x
CC(=O)Nc1c(O)[nH]c2ccccc12	13.2%	-98.0*	-8.4%
Cc1cccc(/C(N)=N/OC(=O)CCc2ccccc2)c1	-8.0%	-3.5	x
CCn1c(=O)c2c(nc3n2CCCN3CCc2ccccc2)n(C)c1=O	7.3%	31.5	-15.2%
Cc1ccnc(SCC(=O)N2CCN(c3ccccc3)CC2)n1	u	-14.0	-10.7%
COc1ccc2c(c1)OC/C(=C\c1ccc(OC)c(O)c1)C2=O	5.62µM*	x	11.2µM*
COC(=O)CSC1=C(C#N)C(c2cccc(F)c2)CC(=O)N1 (stereo unspecified)	8.2%	17.5	-0.8%
Cc1ccc(C(=O)CSc2nnc(CNc3ccc(C)cc3C)o2)cc1	8.8%	u	-7.3%
COC(=O)c1ccc2c(=O)n(CC3CCCO3)c(SCC(=O)Nc3ccccc3Cl)nc2c1 (stereo unspecified)	15.6%	18.6	-8.7%
COc1cc(N(C)C)c([N+](=O)[O-])cc1C(=O)NC(C)CNc1ccc([N+](=O)[O-])cc1Cl (stereo unspecified)	1.58µM*	51.6	-20.4%
COCCn1c(C)cc(C(=O)CSc2nnc(-c3cccnc3)n2-c2ccccc2F)c1C	0.5%	-13.6	-5.3%
COc1ccc(-c2ccc(=O)n(Cc3cccc([N+](=O)[O-])c3)n2)cc1	0.2%	x	x
CSc1ccc(C(=O)C2CCCN(C(=O)CCCn3cncn3)C2)cc1 (stereo unspecified)	15.8µM*	x	x
COc1ccc(-c2cc(C(=O)Nc3c(C)n(C)n(-c4ccccc4)c3=O)no2)cc1OC	4.4%	x	x
COc1cc(NS(=O)(=O)c2ccc(N/C=C(\C#N)c3nc4cc(Cl)ccc4o3)cc2)nc(OC)n1	8.8%	u	28.2µM*
COc1cccc([C@@H]2Oc3ccc(OC)cc3C(=O)[C@H]2OC(=O)NCCc2ccc(OC)c(OC)c2)c1	6.5%	x	-20.2%
SMILES	ALDH1A1 block	PNC assembly inh	HPGD block
CCN1CCN(C(c2cc3cccc(C)c3[nH]c2=O)c2nnnn2Cc2ccccc2)CC1 (stereo unspecified)	u	35.3	-11.5%
CC(=O)C1CCC2C3CCC4=CC(=O)CC[C@]4(C)[C@@]3(F)C(O)C[C@]12C (stereo partly specified)	-5.4%	x	x
CCCCNC(=O)C(c1ccc(OCC(=O)OC)c(C(=O)OC)c1)N(Cc1ccccn1)C(=O)CCCCCN1C(=O)NC(c2ccc(-c3ccccc3)cc2)C(C(=O)OCc2ccccc2)=C1C (stereo unspecified)	3.2%	x	-9.1%
CC(C)(C)OC(=O)[C@H]1[C@H](c2ccc([N+](=O)[O-])cc2)C2(C(=O)c3ccccc3C2=O)C2c3ccccc3C=NN21 (stereo partly specified)	u	u	-24.1%
O=C(CSc1ncn(-c2ccccc2)n1)N1CCN(c2ccccc2)CC1	14.1µM*	-18.3	28.2µM*
CN1C(=O)C(O)(CC(=O)/C=C/C=C/c2ccccc2)c2ccccc21 (stereo unspecified)	4.4%	44.4	u
S=c1[nH]nc(CCSCc2ccccc2)n1-c1ccccc1	35.5µM*	x	x
Cn1cc(CN2CCCC(CO)(Cc3ccccc3)C2)cn1 (stereo unspecified)	-2.9%	x	x
CCOc1ccc(S(=O)(=O)N(C)c2ccc(OCC(=O)N3CCOCC3)cc2)cc1	-14.9%	9.7	-9.7%
Cn1ncc(Cl)c(Oc2ccccc2)c1=O	9.7%	81.3	-17.3%
Cc1cc(Nc2ccccc2C(=O)O)nc2nc3ccccc3c(=O)n12	u	-89.8*	-2.1%
